# hgDAF-12 ag – agonists of H. glycines DAF-12 nuclear receptor; HEK293 GAL4-hgDAF12 UAS-luciferase reporter, agonist luminescence; normalized to butyrate control; activation, % at 6.8 µM; 370,000 compounds, 1.8% hits; AID 687014;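 active = activation above a cutoff set at the mean of all screened compounds plus 3 SD, cut at about 10% in these data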;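 also: 0% = DMSO wells and 100% = sodium butyrate wells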
# DAX1 inh-1 – inhibits human nuclear receptor DAX1; inhibition, % at 6.75 µM; P51843; 340,000 compounds, 0.99% hits; HEK293 Gal4-DAX1 luciferase reporter, luminescence;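 active = inhibition above the mean over all tested compounds plus 3 SD, cut at about 4.2% in these data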;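 also: 0% = DAX1-transfected cells with DMSO and 100% = empty-vector control cells with DMSO; inhibition shows as a rise in luminescence from relieved DAX1 repression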
# ssDAF-12 act – activators of S. stercoralis DAF-12 nuclear receptor; HEK293 ssDAF-12/GRIP1 lit1-tk-luc reporter, luminescence; % of 3 µM dafachronic acid response; activation, % at 6.8 µM; 370,000 compounds, 1% hits; AID 652126;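 active = activation above the mean over all tested compounds plus 3 SD, cut at about 0.9% in these data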;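 also: 0% = DMSO-only wells and 100% = 3 µM delta7-dafachronic acid wells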
# AHR activator – human AHR activation | P35869 | AHR-responsive luciferase reporter cells, luminescence | activation, % at 5 µM | 320,000 compounds, 2.5% hits | AID 2796; in the data active = activation above about 47%;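 also: 0% = vehicle wells and 100% = reference agonist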
# Target sequence (P35869 whole entry, looked up): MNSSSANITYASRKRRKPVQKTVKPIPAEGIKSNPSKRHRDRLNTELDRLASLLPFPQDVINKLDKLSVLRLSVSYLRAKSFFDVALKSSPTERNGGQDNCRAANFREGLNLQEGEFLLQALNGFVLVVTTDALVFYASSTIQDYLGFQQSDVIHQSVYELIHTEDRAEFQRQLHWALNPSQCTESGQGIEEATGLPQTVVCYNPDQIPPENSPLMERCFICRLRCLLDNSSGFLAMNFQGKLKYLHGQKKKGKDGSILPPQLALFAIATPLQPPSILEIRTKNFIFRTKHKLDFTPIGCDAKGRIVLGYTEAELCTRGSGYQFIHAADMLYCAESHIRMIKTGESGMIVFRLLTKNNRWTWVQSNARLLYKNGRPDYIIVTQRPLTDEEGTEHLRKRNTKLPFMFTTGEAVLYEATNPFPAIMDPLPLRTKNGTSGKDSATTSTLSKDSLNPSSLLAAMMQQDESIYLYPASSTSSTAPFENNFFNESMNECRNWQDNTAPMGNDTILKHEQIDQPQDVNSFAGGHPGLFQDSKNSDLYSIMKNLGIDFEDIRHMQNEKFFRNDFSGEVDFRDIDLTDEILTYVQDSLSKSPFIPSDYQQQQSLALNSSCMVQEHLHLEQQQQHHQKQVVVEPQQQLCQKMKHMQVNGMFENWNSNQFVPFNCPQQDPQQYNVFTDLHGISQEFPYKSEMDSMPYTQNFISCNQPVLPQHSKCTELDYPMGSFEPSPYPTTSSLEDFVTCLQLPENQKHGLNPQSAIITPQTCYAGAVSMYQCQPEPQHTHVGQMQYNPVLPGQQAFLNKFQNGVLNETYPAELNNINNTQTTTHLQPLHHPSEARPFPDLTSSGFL
# DAX1 inh-2 – inhibitors of DAX1 repression of SF-1 activated StAR promoter; HEK293T StAR-luciferase reporter, SF-1/DAX-1 repression relief; inhibition, % at 6.8 µM; 370,000 compounds, 1.1% hits; AID 652010;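 active = inhibition above the mean over all tested compounds plus 3 SD, cut at about 3.6% in these data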;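 also: 0% = DAX-1 cells with DMSO and 100% = cells lacking DAX-1 with DMSO; higher inhibition means more luminescence from relief of DAX-1 repression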
# hcDAF12 agonist – activators of H. contortus DAF-12 nuclear receptor | HEK293 hcDAF-12 lit1-tk-luc reporter, luminescence; 0% DMSO, 100% Δ7-dafachronic acid | activation, % at 6.8 µM | 370,000 compounds, 1.4% hits | AID 652067;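 active = activation above the mean of all tested compounds plus 3 SD, cut at about 5.5% in these data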;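 also: 100% = response to 3 µM Δ7-dafachronic acid high control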
# hgDAF12 conf – confirmation of H. glycines DAF-12 agonists; shares compounds with hgDAF-12 ag; HEK293 GAL4-hgDAF12 luciferase reporter, agonist mode; percent of butyrate response; activation, % at 6.8 µM; 3,300 compounds, 80% hits; AID 743050;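 active = mean activation over triplicate wells above the hit cutoff derived from the earlier primary screen, cut at about 11% in these data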;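 also: 0% = DMSO low control and 100% = 2 mM sodium butyrate high control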
# LXRb DAF12 ctr – LXR-beta agonism as DAF-12 counter-screen; shares compounds with hgDAF-12 ag; HEK293 Gal4-LXR luciferase reporter, 24 h; activation, % at 6.8 µM; 3,300 tested, under 10 active; AID 743051;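 active = mean activation of the triplicate above a set limit carried over from the primary screen, none filed active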
# * marks the source's active call; other numbers are inactive results; nt = not tested or not shown. An excerpt weighted towards active compounds, which were near 5.7% of everything screened.
SMILES,hgDAF-12 ag,DAX1 inh-1,ssDAF-12 act,AHR activator,DAX1 inh-2,hcDAF12 agonist,hgDAF12 conf,LXRb DAF12 ctr
COc1ccccc1Cc1c(-c2ccc(Cl)cc2)nc2ccc(C)cn12,14*,nt,1.2*,nt,3,6.1*,15*,1
O=C(COC(=O)C1CCN(c2ccc(C(F)(F)F)cn2)CC1)c1ccccc1,3,0,-1,2,2,0,nt,nt
CC(=O)c1ccc(NC(=S)NCCc2cccc(Cl)c2)cc1,17*,3,-1,-2,3,1,12*,0
Cc1nc(C)c(-c2csc(Nc3cccc(O)c3)n2)s1,23*,0,0,2,1,3,14*,1
Cc1ccc(Nc2nc(-c3ccccc3)c(CC(=O)O)s2)cc1,14*,0,0,30,2,2,13*,0
C[C@@H]1CN([C@H](C)CO)C(=O)CCCn2nncc2CO[C@@H]1CN(C)S(=O)(=O)c1ccccc1,-1,-1,-1,nt,0,-1,nt,nt
N#CC1CC(c2ccccc2)=NN1c1ccccc1[N+](=O)[O-] (stereo not drawn),16*,1,0,44,1,4,13*,0
COCCNC(=O)/C(C#N)=C/c1cc(C)n(C2CCCCC2)c1C,20*,2,0,9,4.0*,4,8,1
Cc1ccc(/C=C/C2=NN(C)C(=O)CC2)cc1,14*,1,0,-4,3,3,15*,1
O=C(NC1CC1)c1ccc2c(c1)N(Cc1ccccc1)CCS2,2,0,-2,28,-4,1,nt,nt
CN(C)CCCNC(=O)C[C@H]1C[C@H](C(=O)N2CCOCC2)[C@@]2(CCC3CCCC3)c3[nH]c4cc(-c5ccco5)ccc4c3CCN2C1=O,1,0,-1,nt,0,-1,nt,nt
CCN(CC)Cc1nc2c(c(=O)[nH]1)C(CC)(CC)Cc1ccccc1-2,-2,0,-1,0,0,-3,nt,nt
O=C(Nc1nc2c(s1)C(=O)CCC2)c1ccccc1,16*,0,0,2,3,5,17*,1
Cc1cc(C)cc(CC(=O)N2CCC2(C)C(=O)NS(=O)(=O)c2ccc(C(C)(C)C)cc2)c1 (stereo not drawn),-2,nt,0,nt,-1,-2,nt,nt
CCn1ncc(/C=C/C(=O)c2ccccc2)c1C,17*,3,0,2,1,4,13*,1
O=C(NCCc1ccccc1)c1cc(-c2ccco2)on1,46*,2,1,1,2,5.6*,53*,1
CCOC(=O)c1ccccc1NC1c2ccccc2C(=O)N1c1ccc(C)cn1 (stereo not drawn),15*,1,0,0,3,3,6,0
Clc1ccc(Cl)c2sc(N3CCOCC3)nc12,3,-2,-1,29,0,2,nt,nt
COc1ccc(-n2cc(-c3ccccc3)nc2SC)cc1,15*,3,-1,17,2,3,11*,0
CC(N)c1csc(Nc2nncc3ccccc23)n1 (stereo not drawn),4,nt,-1,nt,0,3,nt,nt
CC(C)Cn1c(-c2cccs2)nc2ccccc21,2,-2,-1,3,0,-1,nt,nt
Cc1csc(NC(=O)c2ccc(Cl)cc2[N+](=O)[O-])n1,14*,1,0,12,1,1,11*,0
CN(CCc1ccccc1)C(=O)c1cc2ccccn2n1,7,nt,0,nt,1,2,nt,nt
Cn1cc(Cl)c(/C(N)=N/OC(=O)c2ccccc2C(F)(F)F)n1,5,2,-1,13,2,3,nt,nt
CC(Nc1cccc(C(=O)NC2CC2)c1)c1nnc(-c2ccccc2)o1 (stereo not drawn),0,-1,-1,1,-1,0,nt,nt
SMILES,hgDAF-12 ag,DAX1 inh-1,ssDAF-12 act,AHR activator,DAX1 inh-2,hcDAF12 agonist,hgDAF12 conf,LXRb DAF12 ctr
O=Nc1ccc(O)c2ncccc12,-12,-2,-2,2,-3,-1,nt,nt
COCC(=O)N(C)[C@H]1C[C@H]2c3[nH]c4ccccc4c3CCN2C(=O)[C@H]1[C@H](C)O,3,1,0,nt,0,0,nt,nt
O=C(/C(C=Nc1cc2c(oc1=O)CCCC2=O)=C(\O)c1ccccc1)c1ccccc1,14*,3,0,-2,2,3,6,0
O=C(Nc1cccc2ccccc12)c1ccc2sc([C@@H]3O[C@H](CO)[C@@H](O)[C@H]3O)nc2c1,6,nt,-1,nt,1,0,nt,nt
CC1CCN(C(=O)CN2C(=O)C(C)(C)Oc3ccc(C(=O)NC(C)C)cc32)CC1,0,1,-1,0,0,-2,nt,nt
CCn1ccc(C(=O)Nc2cccc(Cl)c2)n1,15*,2,-1,4,3,5,10,0
COc1ccc(-n2c(COc3ccc(Cl)cc3)nnc2SCc2nc3ccccc3[nH]2)cc1,-1,nt,-1,nt,-1,-2,nt,nt
CC1Oc2ccccc2C=C1/C=N/NC(=O)c1ccccc1 (stereo not drawn),14*,1,-1,3,2,2,9,0
CC(C)n1cc(NC(=O)c2cc(-c3ccccc3)on2)cn1,14*,-3,0,0,-2,4,16*,0
Oc1oc(-c2ccccc2)nc1/C=N/c1ccccn1,16*,1,-1,14,3,2,9,0
Nc1nc(Nc2ccccc2F)sc1C(=O)c1ccccc1,19*,2,-1,10,0,3,19*,1
Cc1ccc(NC(=S)NCC2CCCO2)cc1 (stereo not drawn),3,0,-1,5,0,0,nt,nt
COc1ccc(C(=O)Nc2ccc(S(=O)(=O)Nc3cc(C)nc(C)n3)cc2)cc1OC,0,1,-2,3,3,-2,nt,nt
COc1ccc(S(=O)(=O)N2CCOC2CNC(=O)C(=O)NCc2ccc(F)cc2)cc1OC (stereo not drawn),-2,0,-1,2,-1,-1,nt,nt
COc1cc(-c2noc(-c3ccccc3C(=O)NCc3ccco3)n2)cc(OC)c1OC,-4,-1,-1,3,0,-2,nt,nt
Cc1ccc(CN2CCN(CC(C)C)C(CCO)C2)s1 (stereo not drawn),15*,3,0,5,0,4,10,0
Cc1ccc(-c2cc(=O)c3cc(F)ccc3[nH]2)cc1,4,3,-1,22,1,1,nt,nt
CCOCCCNC(=O)CCC(=O)NNc1nc2ccccc2c2nc(-c3ccccc3)nn12,1,-1,-1,29,0,2,nt,nt
CCOC(=O)C1CCN(C(=O)CN(c2ccc3c(c2)OCCO3)S(=O)(=O)c2ccccc2)CC1,-1,0,-1,2,1,-1,nt,nt
CN(c1ccccc1)S(=O)(=O)c1cccc(NC(=O)c2cc3ccccc3oc2=O)c1,16*,2,1,2,2,5,10,0
COc1cc(OC)c(C2=NOC(C(=O)N3CCc4ccccc4C3)C2)cc1Cl (stereo not drawn),14*,0,-1,-9,0,-1,-4,0

# Compound activity (PubChem BioAssay)
